We go through six compounds from PubChem BioAssay (NCI).

About 83,000 compounds went through this panel and 20% of them were active in at least one assay; those are over-represented in the sample as a whole.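 Negative percent growth values reflect cell death: -40 means 40% of the cells present at the start died, and -100 means all died.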 A number with no mark means an inactive call. Calls of active or inactive are those of the source. The calls were made as follows: active = growth percent below 10; inactive = the rest.

What all share (test): NCI-60 one-dose screen, 48 h (100 = growth as untreated, 0 = no growth, -100 = all killed)
One experiment has as its system 786-0 renal. Particulars: 10 µM.
Another experiment concerns K-562 leukemia. Particulars: 10 µM.
The subject of another experiment is MALME-3M melanoma. To be noted: 10 µM.
The subject of a further experiment is RXF 393 renal. To be noted: 10 µM.
The next experiment has as its system EKVX NSCLC. Particulars: 10 µM.
The subject of a further experiment is SN12C renal. Particulars: 10 µM.
The next experiment concerns UO-31 renal. Particulars: 10 µM.
The test system of another experiment is TK-10 renal. To be noted: 10 µM.
The next experiment concerns ACHN renal. Particulars: 10 µM.
The next experiment has as its system CAKI-1 renal. To be noted: 10 µM.
A further experiment relates to CCRF-CEM leukemia. Particulars: 10 µM.
For a further experiment, the system named is OVCAR-8 ovarian. To be noted: 10 µM.
For the next experiment, the system named is OVCAR-5 ovarian. To be noted: 10 µM.
For a further experiment, the system named is OVCAR-4 ovarian. Particulars: 10 µM.
Another experiment concerns SK-OV-3 ovarian. To be noted: 10 µM.
Another experiment relates to OVCAR-3 ovarian. To be noted: 10 µM.
A further experiment deals with NCI/ADR-RES ovarian. To be noted: 10 µM.
For the next experiment, the system named is BT-549 breast. To be noted: 10 µM.
The next experiment relates to MCF7 breast. To be noted: 10 µM.
The test system of another experiment is MDA-MB-468 breast. To be noted: 10 µM unless noted.

On to `C[C@H]1[C@@H](CC(=O)N[C@@H](Cc2coc3ccccc23)B(O)O)O[C@@H]2OC3(C)CC[C@H]4[C@H](C)CC[C@@H]1[C@@]24OO3`, for which the growth in the experiment on 786-0 renal is 16.5%; in the experiment on K-562 leukemia it was 4.86% (active); with MALME-3M melanoma, -60% (active); with RXF 393 renal, -88.4% (active); in the experiment on EKVX NSCLC it was 7.62% (active); with SN12C renal, -78.6% (active). In addition, the growth in the experiment on UO-31 renal is 18.3%; in the experiment with TK-10 renal, 16.5%; in the experiment on ACHN renal, 13.2%; in the experiment on CAKI-1 renal it was 25.2%; in the experiment with CCRF-CEM leukemia it was -10.3% (active); in the experiment on OVCAR-8 ovarian, -6.75% (active). Besides, the growth in the experiment with OVCAR-5 ovarian is -57.1% (active); in the experiment with OVCAR-4 ovarian, 18.3%; with SK-OV-3 ovarian, -22.9% (active); in the experiment on OVCAR-3 ovarian, -14.9% (active); in the experiment with NCI/ADR-RES ovarian, 27.6%; in the experiment on BT-549 breast, -92% (active). Moreover, the growth in the experiment with MCF7 breast was 12%; in the experiment on MDA-MB-468 breast, -60.6% (active).

Consider `N#C[Se]CC(=O)Nc1cccc(C(F)(F)F)c1`, for which the growth was -54% (active) in the experiment on 786-0 renal; 20.5% in the experiment with K-562 leukemia; -95.3% (active) with MALME-3M melanoma; -40.9% (active) in the experiment on RXF 393 renal; -94.5% (active) in the experiment on EKVX NSCLC; -78.1% (active) with SN12C renal. For the same compound, the growth in the experiment on UO-31 renal is -84.2% (active); in the experiment with TK-10 renal, -79.8% (active); with ACHN renal it was -38% (active); in the experiment with CAKI-1 renal it was -72.1% (active); with CCRF-CEM leukemia, 22.5%; with OVCAR-8 ovarian it was -49.9% (active). Also, the growth was -36.7% (active) in the experiment with OVCAR-5 ovarian; 36.8% with OVCAR-4 ovarian; 14% in the experiment with SK-OV-3 ovarian; -13.7% (active) in the experiment with OVCAR-3 ovarian; -60.8% (active) with NCI/ADR-RES ovarian; -90.2% (active) in the experiment on BT-549 breast. In addition, the growth was 6% (active) with MCF7 breast and -86.7% (active) with MDA-MB-468 breast.

For the compound `CC1=C2C(=C[C@@](C)(COP(=O)(Oc3ccccc3)Oc3ccccc3)[C@@H]2O)C(=O)[C@@](C)(O)C12CC2`, the growth is -16.1% (active) in the experiment with 786-0 renal; -96.7% (active) in the experiment on MALME-3M melanoma; -95.6% (active) in the experiment with RXF 393 renal; -52.5% (active) in the experiment with EKVX NSCLC; -76.3% (active) in the experiment with SN12C renal; -68.6% (active) with UO-31 renal. Further, the growth in the experiment on TK-10 renal is -22.2% (active); in the experiment with ACHN renal it was -56.8% (active); with CAKI-1 renal, -19.5% (active); with CCRF-CEM leukemia, 12.5%; in the experiment with OVCAR-8 ovarian it was -68.5% (active); in the experiment on OVCAR-5 ovarian, -64.5% (active). The growth in the experiment on OVCAR-4 ovarian is -72.9% (active); in the experiment on SK-OV-3 ovarian, -79.5% (active); in the experiment on OVCAR-3 ovarian it was -75.4% (active); in the experiment on NCI/ADR-RES ovarian it was -75.5% (active); with BT-549 breast, -2.47% (active); in the experiment with MCF7 breast it was 4.25% (active). Further, in the experiment on MDA-MB-468 breast, the growth is -89.8% (active).

Take `CC(C)N=C([Se])NC(=O)c1cccs1`: the growth is 2.02% (active) with 786-0 renal; 71% in the experiment on K-562 leukemia; 102% with MALME-3M melanoma; 21.6% in the experiment on RXF 393 renal; 14.7% in the experiment on EKVX NSCLC; -21.4% (active) in the experiment on SN12C renal. Moreover, the growth was 12.4% in the experiment on UO-31 renal; 56% in the experiment on TK-10 renal; 47.2% with ACHN renal; 31.1% with CAKI-1 renal; 29.7% in the experiment on CCRF-CEM leukemia; -36.8% (active) with OVCAR-8 ovarian. For the same compound, the growth in the experiment on OVCAR-5 ovarian was -22.6% (active); in the experiment with OVCAR-4 ovarian it was 83%; in the experiment with SK-OV-3 ovarian, -17.3% (active); with OVCAR-3 ovarian, 66.3%; with NCI/ADR-RES ovarian, -27% (active); in the experiment on BT-549 breast it was 43.7%. The growth in the experiment on MCF7 breast was 1.79% (active); with MDA-MB-468 breast it was 64.4%.

For the compound `C[C@H]1[C@H](OC(=O)CCC(=O)N(CCCc2cn(-c3ccc(CN4CCOCC4)cc3)nn2)CCNc2ccnc3cc(Cl)ccc23)O[C@@H]2OC3(C)CC[C@H]4[C@H](C)CC[C@@H]1[C@@]24OO3`, the growth was -65% (active) in the experiment with 786-0 renal; 4.56% (active) in the experiment on K-562 leukemia; -90% (active) with MALME-3M melanoma; 7.45% (active) in the experiment on RXF 393 renal; 49% with EKVX NSCLC; 23.2% with SN12C renal. Besides, the growth in the experiment on UO-31 renal is 13.1%; with TK-10 renal, 48.8%; in the experiment on ACHN renal it was 23.1%; with CAKI-1 renal, 21.4%; with CCRF-CEM leukemia, 8.19% (active); in the experiment on OVCAR-8 ovarian, 19.4%. Besides, the growth was 42.1% with OVCAR-5 ovarian; 45.9% with OVCAR-4 ovarian; 74.2% with SK-OV-3 ovarian; 38.3% with OVCAR-3 ovarian; 26.1% in the experiment with NCI/ADR-RES ovarian; 5.43% (active) with BT-549 breast. Also, the growth was 11.2% in the experiment with MCF7 breast and 29% with MDA-MB-468 breast.

Regarding `O=C(/C=C/c1ccc(F)cc1)c1nc2ccccc2n1Cc1ccc(Br)cc1`, the growth in the experiment on 786-0 renal is -82.4% (active); in the experiment with K-562 leukemia it was -12.7% (active); in the experiment on MALME-3M melanoma, -77.9% (active); in the experiment on RXF 393 renal, -91.1% (active); in the experiment on EKVX NSCLC, -91.5% (active); in the experiment on SN12C renal, -40.4% (active). Besides, the growth with UO-31 renal is -92.5% (active); with TK-10 renal, -19.1% (active); in the experiment with ACHN renal, -73.9% (active); in the experiment on CAKI-1 renal it was -23% (active); in the experiment on CCRF-CEM leukemia, -1.81% (active); in the experiment with OVCAR-8 ovarian, -1.74% (active). For the same compound, the growth with OVCAR-5 ovarian is -55.1% (active); with OVCAR-4 ovarian, 19.2%; in the experiment with SK-OV-3 ovarian, 30.2%; in the experiment with OVCAR-3 ovarian, -73.6% (active); in the experiment with NCI/ADR-RES ovarian it was -59.8% (active); in the experiment with BT-549 breast, -78.1% (active). Besides, the growth in the experiment with MCF7 breast was -27.4% (active); in the experiment on MDA-MB-468 breast, -90.8% (active).
